USP1-UAF1 inh: Inhibitors of USP1/UAF1: Primary Screen. Ubiquitin carboxyl-terminal hydrolase 1 (Homo sapiens), O94782. recombinant USP1/UAF1, Ub-Rhodamine cleavage fluorescence. Potency, µM (doses to about 57.1 µM), usual class: inhibitors. 390,000 compounds, 0.23% hits. AID 743255, 2014; further: nearly all actives have a fitted effect of over 60% in size
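USP1/UAF1 complex (1 nM) preincubated 15 min at room temperature with compound, then Ub-Rho substrate (150 nM final) added. Kinetic fluorescence at 480/540 nm over 6 reads at 60 s intervals; 50 mM HEPES pH 7.8, 0.5 mM EDTA, 0.1 mg/ml BSA, 1 mM TCEP, 0.01% Tween-20.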
GCN5L2 inh: qHTS Assay for Inhibitors of GCN5L2 | Histone acetyltransferase KAT2A (Homo sapiens), Q92830 | GCN5L2 HAT assay, ThioGlo1 CoA-SH fluorescence | Potency, µM (series often up to 58.9 µM), actives largely listed as inhibitors | 390,000 compounds, 0.21% hits | AID 504327, 2011
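ThioGlo1-coupled HAT assay: 20nM GCN5L2, 70uM acetyl-CoA, 75uM H3(1-25) peptide, pH 7.5. Fluorescence read at 340/540nm at start and after 20 min at room temperature.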
PTAP TSG101 blk: qHTS Assay for Iinhibitors of HIV-1 Budding by Blocking the Interaction of PTAP/TSG101; Tumor susceptibility gene 101 protein (Homo sapiens), Q99816; Fluorescence polarization, FITC-PTAP peptide / Tsg101 binding; Potency, µM (series often up to 115 µM), usual class: inhibitors; 340,000 tested, under 10 active; AID 493005, 2010; active means well fitted inhibition curve with a large enough effect in the main read-out, with a control signal flat, not every such curve was filed as active; inconclusive means small, poorly fitted or top-dose-only effect, or effect the other way, or a change in a side signal; inactive means no such curve, though single readings can be large or run the other way
Target sequence (Q99816 whole entry, looked up): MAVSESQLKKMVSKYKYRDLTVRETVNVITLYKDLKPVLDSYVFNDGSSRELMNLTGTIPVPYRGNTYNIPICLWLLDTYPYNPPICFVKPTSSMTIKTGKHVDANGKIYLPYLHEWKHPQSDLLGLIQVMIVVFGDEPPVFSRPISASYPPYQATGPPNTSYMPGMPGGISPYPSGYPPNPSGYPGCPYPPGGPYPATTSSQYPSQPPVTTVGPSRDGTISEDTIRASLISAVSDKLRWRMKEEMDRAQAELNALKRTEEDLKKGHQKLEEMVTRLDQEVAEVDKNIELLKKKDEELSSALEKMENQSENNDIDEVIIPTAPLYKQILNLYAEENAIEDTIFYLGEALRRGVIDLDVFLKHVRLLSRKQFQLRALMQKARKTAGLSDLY
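Fluorescence polarization binding of Tsg101 binding domain (10 uM final) to FITC-labeled PTAP peptide (50 nM final) in HEPES pH 7.5 buffer with NaCl, Tween 20, EDTA, TCEP. Compounds added before peptide; binding 20 min at RT.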
PLK1 PBD block: qHTS for Inhibitors of PLK1-PDB (polo-like kinase 1 - polo-box domain): Primary Screen | Serine/threonine-protein kinase PLK1 (Homo sapiens), P53350 | Plk1 PBD binding of FITC phosphopeptide, fluorescence polarization | Potency, µM, usual class: inhibitors | 360,000 compounds, 2.8% hits | AID 720504, 2013; further: series mostly up to about 57 µM; nearly all actives have a fitted effect of over 65% in size
VDR inh: Inhibitors of the vitamin D receptor (VDR): qHTS. VDR-SRC2-3 peptide fluorescence polarization, 2 h. Potency, µM, most hits filed as inhibitors. 400,000 compounds, 0.93% hits
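Measured by FP: displacement of SRC2-3 coactivator peptide from VDR by library compounds, following a two-hour ambient incubation.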
A number is an active result; . = inactive; ? = inconclusive; / = no result shown. Sampled rows, rich in hits. Any-hit rate of the full collection: about 3%. Unless noted, the call rests on the fitted dose curve; in most records, active means well fitted curve in the direction sought with a large enough effect; inconclusive means small, poorly fitted or top-dose-only effect, or another doubt; inactive means no such curve, though single readings can be large; an effect the other way counts as inactive or inconclusive.

SMILES | USP1-UAF1 inh | GCN5L2 inh | PTAP TSG101 blk | PLK1 PBD block | VDR inh
CCCCN(CC)C(=O)c1cc2c(=O)n3cccc(C)c3nc2s1 | . | . | . | 17µM | .
CCOc1ccc(-c2nonc2NC(=O)c2ccc(C)cc2)cc1OCC | . | . | / | / | .
CCOC(=O)C1CCN(C(c2ccccn2)c2c(C)[nH]c3ccccc23)CC1 (stereo unspecified) | . | . | . | 11.9µM | ?
COc1ccc(CCNCc2c(C(=O)O)c(C)n(Cc3ccccc3C)c2C)c(OC)c1 | ? | . | / | / | .
Cc1ccc(C2=NOC(=O)/C2=C\c2ccc(C)o2)cc1 | . | ? | . | 0.75µM | ?
Cc1ccccc1N1C(S)=C(C#N)C(=O)NC12CCCCC2 | . | . | . | . | 32µM
CCOC(=O)/C=C/CCC/C=C/C(=O)c1ccccc1 | / | / | / | / | 8.9µM
O=C(CC1SC(=O)N(c2ccccc2)C1=O)Nc1ccccc1 (stereo unspecified) | . | ? | . | 11µM | 22µM
O=S(=O)(O)c1cccc2cccc(Nc3ccccc3)c12 | ? | / | . | 15µM | ?
c1ccc2c(c1)OCC(c1nn3c(Cn4nnc5ccccc54)nnc3s1)O2 (stereo unspecified) | . | ? | . | 24µM | ?
O=C(NCc1cccc(Cl)c1)c1ccc2nc(N3CCOCC3)sc2c1 | . | . | . | 27µM | .
CCOC(=O)c1c(NC(=O)c2cc(C)on2)sc(C)c1C | . | . | / | / | 79.4µM
Cc1cc(F)ccc1S(=O)(=O)Nc1ncnc2sccc12 | . | . | . | 21µM | .
Cc1cc(C)c(C(=O)Nc2ccccc2)c(SCC(=O)Nc2ccc(Br)cc2C)n1 | . | . | / | / | .
C=CCOC(=O)C1(C(NC(=O)OC)c2ccccc2)C(=O)Cc2ccccc21 (stereo unspecified) | / | / | / | / | .
Oc1ccccc1C=NNC(=S)Nc1ccc(F)cc1 | . | / | . | . | .
O=C(Nc1cc(Cl)ccc1Cl)c1cc([N+](=O)[O-])cc(Br)c1O | / | / | / | / | 79µM
O=C(Nc1ccc(F)cc1)Nc1nnc(Cc2ccccc2F)s1 | . | . | . | 16.8µM | 70.8µM
COc1ccc(C(=O)Nc2cc(C)nn2-c2ccc(F)cc2)cc1 | . | . | . | . | .
CCOc1cc(CNC(=O)C2CCN(c3nc4ccccc4[nH]3)CC2)cc(OCC)c1OCC | ? | . | / | / | .
N#C/C(C(=O)Nc1ccc(Cl)cc1)=C(/S)Nc1ccccc1 | ? | 7.94µM | . | 3.36µM | ?
O=C1CS(=O)(=O)N(Cc2ccc(F)cc2)c2ccccc21 | . | . | . | . | 79µM
COc1ccc(OC)c(CNC(=O)c2ccc(NC(=O)c3nsc4ccccc34)cc2)c1 | . | . | / | / | .
O=C(NCc1noc2ccccc12)N1CCN(c2ccccc2)CC1 | . | . | / | / | .
O=c1[nH]c2ccc(NCc3ccc(-c4cccc(Cl)c4)o3)cc2[nH]1 | . | . | / | / | .
SMILES | USP1-UAF1 inh | GCN5L2 inh | PTAP TSG101 blk | PLK1 PBD block | VDR inh
Cc1cc(NC(=O)c2ccco2)ccc1NC(=O)c1ccco1 | . | . | . | . | .
Cc1ccc(NC(=O)Cc2ccc(-n3c(C)nc4cccnc43)cc2)cc1C | ? | . | / | / | .
CN(/C=C1/C(=O)CNC1=O)CCO | . | . | . | 17µM | ?
COc1ccc(/C=N/OC(=O)Nc2ccccc2OC)cc1 | . | . | . | . | .
CCCN1C(=O)c2cccc3c(N4CCCCC4)ccc(c23)C1=O | . | . | ? | . | .
Cc1ccccc1CN1C(=O)c2ccccc2Sc2ccc(C(=O)NCc3ccccc3)cc21 | . | . | / | / | .
CN1CCN(C(c2ccc(C(F)(F)F)cc2)c2ccc3cccnc3c2O)CC1 (stereo unspecified) | . | . | . | 3.8µM | 32µM
CC(C)(C)c1ccc(C(=O)N2CCC2(C)C(=O)NCc2cccs2)cc1 (stereo unspecified) | / | / | / | . | /
COc1ccccc1NC(=O)C1=C(C)Nc2nc3ccccc3n2C1c1cccc(OC)c1OC (stereo unspecified) | . | . | / | / | .
N#CC1=C(S)N(c2ccccc2)C(c2ccc(-c3cccc(Cl)c3)o2)NC1=O (stereo unspecified) | . | . | . | 23.8µM | ?
C/C=C1\NC(=O)[C@H](C)NC(=O)[C@@H](NC(=O)[C@H](Cc2ccc(O)cc2)NC(=O)[C@@H](NC(=O)/C(C)=C/C)C(C)C)[C@@H](C)OC(=O)[C@H](CC(C)C)NC(=O)[C@@H](CCC(=O)O)NC1=O | / | / | / | . | /
CCC(CC)NCc1ccc2c(c1)c1ccccc1n2CC | . | . | . | 21.2µM | ?
